Experimental data reported in PMC5700166.

Tests used:
[1] = target: T1, GST-Nv-NF-kB (Ser allele) (Nematostella vectensis, UniProt A7UNT2 2-411); experiment: protein-binding microarray (PBM); PBM: ~300 nM protein, 6 mM HEPES pH 7.8, 80 mM KCl, 0.5 mM EDTA, 0.5 mM EGTA, 6% glycerol, 35 ng/ul poly-dIdC, 1% milk, 1 h, room temperature; Ap Aiptasia and Nv Nematostella (sea anemones) / Co Capsaspora / Aq Amphimedon (sponge) / Dm Drosophila / Hu human; RHD is the Rel homology domain; high values mean tight binding; conditions: dsDNA, one strand shown
T1 sequence: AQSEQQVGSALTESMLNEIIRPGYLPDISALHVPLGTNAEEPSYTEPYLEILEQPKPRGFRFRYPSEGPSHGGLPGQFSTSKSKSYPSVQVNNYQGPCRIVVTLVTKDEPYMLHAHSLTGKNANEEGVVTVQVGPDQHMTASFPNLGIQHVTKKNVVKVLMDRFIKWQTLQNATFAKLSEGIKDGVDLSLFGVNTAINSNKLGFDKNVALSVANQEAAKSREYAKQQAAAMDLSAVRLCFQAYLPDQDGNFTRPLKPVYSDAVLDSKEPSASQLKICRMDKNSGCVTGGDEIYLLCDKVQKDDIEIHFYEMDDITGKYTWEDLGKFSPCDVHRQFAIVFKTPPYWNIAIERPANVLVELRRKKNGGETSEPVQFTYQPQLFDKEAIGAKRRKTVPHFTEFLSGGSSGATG

[2] = target: GST-Hu-p50 (Homo sapiens, UniProt P19838 7-356); experiment: as above; conditions: dsDNA, one strand shown
GST-Hu-p50, sequence (P19838 7-356): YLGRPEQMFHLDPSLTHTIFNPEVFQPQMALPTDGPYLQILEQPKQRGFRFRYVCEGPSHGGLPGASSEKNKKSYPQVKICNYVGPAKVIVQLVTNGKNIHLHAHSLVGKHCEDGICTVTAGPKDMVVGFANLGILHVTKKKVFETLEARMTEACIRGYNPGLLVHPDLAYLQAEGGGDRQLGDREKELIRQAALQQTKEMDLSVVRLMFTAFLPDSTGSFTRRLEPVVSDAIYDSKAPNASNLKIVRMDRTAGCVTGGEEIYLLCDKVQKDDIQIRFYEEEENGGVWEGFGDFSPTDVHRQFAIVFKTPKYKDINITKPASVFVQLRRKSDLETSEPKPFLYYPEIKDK

Sequence | binding signal [1] [z-score] | binding signal [2] [z-score]
CCGATTAACATCAAAGTACCCCCTGATGTTAATCGGGTCTTGATTCGCTTGACGCTGCTG | 5.79 | 4.53
CCGATTAACATCAAGGGGGGTGGTGATGTTAATCGGGTCTTGATTCGCTTGACGCTGCTG | 4.43 | 4.27
CCGATTAACATCAGGGAAAGGAATGATGTTAATCGGGTCTTGATTCGCTTGACGCTGCTG | 2.07 | 1.29
CCGATTAACATCAAAAAATGCCCTGATGTTAATCGGGTCTTGATTCGCTTGACGCTGCTG | 1.9 | 3.14
CCGATTAACATCAGGAAATGCCCTGATGTTAATCGGGTCTTGATTCGCTTGACGCTGCTG | 1.15 | 2.89
CCGATTAACATCATGCGGGAAAATGATGTTAATCGGGTCTTGATTCGCTTGACGCTGCTG | 4.76 | 2.69
CCGATTAACATCAATAAATACCCTGATGTTAATCGGGTCTTGATTCGCTTGACGCTGCTG | 6.32 | 5.25
CCGATTAACATCAGGCGTCCCCCTGATGTTAATCGGGTCTTGATTCGCTTGACGCTGCTG | 4.71 | 4.92
CCGATTAACATCAGGGTATTTACTGATGTTAATCGGGTCTTGATTCGCTTGACGCTGCTG | 4.72 | 5.1
CCGATTAACATCAAGGTAATTCCTGATGTTAATCGGGTCTTGATTCGCTTGACGCTGCTG | 3.37 | 2.4
CCGATTAACATCAGGCCTCCCCCTGATGTTAATCGGGTCTTGATTCGCTTGACGCTGCTG | 4.46 | 4.37
CCGATTAACATCACGGGACCCCCTGATGTTAATCGGGTCTTGATTCGCTTGACGCTGCTG | 3.8 | 3.54
